Measurements from ChEMBL document CHEMBL3988442, “University of Dundee, Small-Polar-MMV Screening Library” (2021).
In all, about 48,000 compounds went through this assay and about 13,000 (27%) showed an effect of 50% or more. The list shows a part of the results.

Tested on: Wolbachia pipientis
Experiment: Anti-Wolbachia Cell-Based Screen
Type: functional
Parameters: scale not given: in the data most compounds retested in dose-response had high values
Conditions: 5 µM

Going from O=C(C1SCCc2sccc21)N1CCN(C2CC2)C(=O)C1 (stereo unspecified) to Cn1cc(C(=O)N2CCC(Cc3nccs3)CC2)cn1, the “Percent Effect” value rises from -5.096% to 0.6928%.

Going from CN(CCc1noc(C2CC2)n1)C(=O)CCc1cc2n(n1)CCCNC2 to COc1nn(C)cc1C(=O)N1CCC(c2nnc(C3CC3)o2)CC1, the “Percent Effect” value rises from 5.558% to 8.567%.

Compared with CC(=O)c1sc(C(NC(=O)c2ccccc2)C2CC2)nc1C (stereo unspecified), Cc1nc(CN2CCN(C(=O)CCC(=O)c3ccccc3)CC2)no1 is higher in “Percent Effect” value: 5.718% for the first, 17.55% for the second.

Compared with C[C@@H]1CN(C(=O)CSc2nncn2C)C[C@@]1(O)C1CC1, CSCC(=O)N1C[C@@H](C)[C@](O)(C(C)C)C1 is higher in “Percent Effect” value: -9.811% for the first, 100.1% for the second.

Going from CSCCC(=O)N1C[C@@H](C)[C@](O)(C(C)C)C1 to CSCCC(=O)N1CCN(CC(C)O)CC1 (stereo unspecified), the “Percent Effect” value falls from 109.4% to -18.5%.

Going from CSCC(=O)N1CCN(CC(O)C(C)(C)C)CC1 (stereo unspecified) to CCC(O)CN1CCN(C(=O)CCSC)CC1 (stereo unspecified), the “Percent Effect” value rises from -10.26% to 1.956%.

Going from Clc1cccc2c1CCN(Cc1nc(CC3CC3)no1)C2 to CC(C)Cc1noc(CN2CCCN(C(=O)c3ccccc3Cl)CC2)n1, the “Percent Effect” value rises from -15.7% to -15.62%.

Compared with O=C(NCCNc1ncccn1)c1scnc1Cl, Cc1ccc(-c2ncc(C(=O)NCCS(N)(=O)=O)s2)c(C)c1 is lower in “Percent Effect” value: 2.928% for the first, -6.964% for the second.

First: CCc1noc(CN2CCN(C(=O)N(C)C)CC2)n1
Second: CCc1noc(CN2CCN(C(=O)c3ccccn3)CC2)n1
The “Percent Effect” value of the first is lower: -9.661% for the first, -5.851% for the second.

Going from CC(C)Cc1noc(CN2CCN(C(=O)c3ccccc3F)CC2)n1 to CCc1noc(CN2CCN(C(=O)c3ccccc3F)CC2)n1, the “Percent Effect” value rises from 100.3% to 117.4%.

Going from CC(C)Cc1noc(CN2CCN(C(=O)c3ccco3)CC2)n1 to Cc1ncncc1C(=O)N1CCCN(Cc2nccn2C(C)C)CC1, the “Percent Effect” value falls from -2.17% to -12.73%.

Compared with OCC1(O)CCCN(Cc2ccc(-c3cc[nH]n3)s2)CC1 (stereo unspecified), CCOC(=O)C1(Cc2cccc(OC)c2)CCN(Cc2ncc[nH]2)CC1 is lower in “Percent Effect” value: 3.83% for the first, -0.1816% for the second.

Going from Cc1cnn(CC2CCCN2C(=O)c2cc3ccccc3[nH]c2=O)c1 (stereo unspecified) to Cc1cnn(CC2CCCN2C(=O)c2cc3ccccc3[nH]2)c1 (stereo unspecified), the “Percent Effect” value rises from -0.3129% to 2.697%.

Compared with O=C1COc2c(cccc2C(=O)N2CCCC2Cn2cccn2)N1 (stereo unspecified), O=C1COc2c(cccc2C(=O)N2CCCCC2Cn2cccn2)N1 (stereo unspecified) is higher in “Percent Effect” value: -10.2% for the first, -1.784% for the second.

Going from Cc1cnn(CC2CCCN2C(=O)c2cc3ccccc3c(=O)[nH]2)c1 (stereo unspecified) to Cc1cnn(CC2CCCN2C(=O)c2n[nH]c(=O)c3ccccc23)c1 (stereo unspecified), the “Percent Effect” value falls from 122.8% to 115%.

First: Cc1cnn(CC2CCCN2C(=O)Cc2n[nH]c3ccccc23)c1 (stereo unspecified)
Second: O=C(c1n[nH]c(=O)c2ccccc12)N1CCCC1Cn1cccn1 (stereo unspecified)
The “Percent Effect” value of the first is lower: 2.79% for the first, 110.2% for the second.

Going from O=C(c1nccc2ccccc12)N1CCCCC1Cn1cccn1 (stereo unspecified) to O=C(c1cccnc1)N1CCN(c2ccnc3ccsc23)CC1, the “Percent Effect” value falls from 116.9% to -5.057%.

Going from O=C1CC(c2ccc(F)c(F)c2)c2snc(C(=O)O)c2N1 (stereo unspecified) to CSc1ccc(-c2nc(CN3CCC(NC(C)=O)C3)c(C)o2)cc1 (stereo unspecified), the “Percent Effect” value falls from 8.498% to -8.203%.

Compared with Cc1ccc(-c2cc(CN(CC(N)=O)CC(C)C)on2)cc1, COc1ccc(CN(C(=O)CCC(C)C)c2cnn(C)c2)c(OC)c1 is higher in “Percent Effect” value: -24.63% for the first, -10.12% for the second.

Going from CCCn1nnnc1CSc1nccn1CC to CCCn1cc(C(=O)N2CCCC(Cc3nccs3)C2)cn1 (stereo unspecified), the “Percent Effect” value rises from -2.029% to 95.18%.

First: Cn1cc(C(=O)N2CCCC(Cc3nccs3)C2)cn1 (stereo unspecified)
Second: O=C(c1cccnc1)N1CCCC(Cc2nccs2)C1 (stereo unspecified)
The “Percent Effect” value of the first is lower: -5.021% for the first, 104.8% for the second.

Going from Cc1ncc(C(=O)N2CC[C@@]3(O)CCN(C4CCCCC4)C[C@H]3C2)cn1 to Cc1ncc(C(=O)N2CCCC(Cc3nccs3)C2)cn1 (stereo unspecified), the “Percent Effect” value rises from 8.568% to 96.26%.

Compared with O=C(N1CCCC1)C12CC(CN1Cc1nccs1)C2, O=C(c1cnco1)N1CCCC(Cc2nccs2)C1 (stereo unspecified) is higher in “Percent Effect” value: -16.8% for the first, -3.557% for the second.

Compared with CCc1nc(CN2CCCN(C(=O)c3cncnc3C)CC2)cs1, Cc1ncncc1C(=O)N1CCCC(Cc2nccs2)C1 (stereo unspecified) is higher in “Percent Effect” value: 14.37% for the first, 112.8% for the second.

Compared with Cc1cccc2c1nc(CCO)n2-c1ccc(N)nc1, COc1ccc2nc(O)c(CN(C)Cc3ncc[nH]3)cc2c1 is higher in “Percent Effect” value: -17.09% for the first, -3.339% for the second.

First: COc1cccc2c1OCC(C(=O)N1CCN(CCS(C)(=O)=O)CC1)C2 (stereo unspecified)
Second: COc1nn(C)cc1C(=O)N1CCC(c2nnc(-c3ccsc3)o2)CC1
The “Percent Effect” value of the first is lower: -9.844% for the first, 120.9% for the second.

First: Fc1ccc(Cn2ncc3c2CN(c2noc(C4CC4)n2)C3)cc1
Second: Cc1nccnc1N1Cc2cnc(CC(C)C)nc2C1
The “Percent Effect” value of the first is higher: 2.089% for the first, -0.1537% for the second.

Going from COc1nn(C)cc1C(=O)N1CCC(c2nnc(C(C)C)o2)CC1 to COc1ncccc1C(=O)N1CCC(c2nnc(C3CC3)o2)CC1, the “Percent Effect” value falls from 80.59% to 16.61%.

Compared with Cn1nccc1C(=O)N1CCC(n2cc(-c3ccsc3)nn2)CC1, Cn1ccnc1C(=O)N1CCC(Cn2cc(-c3ccsc3)nn2)CC1 is higher in “Percent Effect” value: -17.39% for the first, 0.3036% for the second.

First: C/C=C(/C)C(=O)NS(=O)(=O)c1ccc(Cl)cn1
Second: COc1ccc(NC(=O)N(C)Cc2ccco2)cn1
The “Percent Effect” value of the first is lower: 2.315% for the first, 3.036% for the second.

Going from CCCNC(=O)NCc1nc(C)c(C)o1 to Cc1nc(CN(C)S(=O)(=O)c2ccc(F)cc2Br)no1, the “Percent Effect” value rises from -5.382% to -1.638%.

First: C[S+]([O-])c1nncn1CC(=O)c1cccc(Cl)c1 (stereo unspecified)
Second: COc1ccc(CN(C(=O)C(C)C)c2cnn(C)c2)c(OC)c1
The “Percent Effect” value of the first is higher: 6.672% for the first, -18.73% for the second.

Going from COc1cccc(CN(Cc2ccco2)Cc2cnc(C)n2C)c1.O=C(O)CC(O)(CC(=O)O)C(=O)O to COc1cccc(CN(Cc2ccco2)Cc2[nH]cnc2C)c1.O=C(O)CC(O)(CC(=O)O)C(=O)O, the “Percent Effect” value rises from 133.7% to 156.3%.

Compared with COc1ccc(CN(Cc2ccco2)Cc2[nH]cnc2C)c(OC)c1.O=C(O)CC(O)(CC(=O)O)C(=O)O, COc1cccc(CN(Cc2ncc[nH]2)Cc2ccco2)c1.O=C(O)CC(O)(CC(=O)O)C(=O)O is higher in “Percent Effect” value: 111.9% for the first, 114.4% for the second.

Compared with COc1cccc(CN2CCC(c3cc(O)nc(C)n3)C2)c1.O=C(O)CC(O)(CC(=O)O)C(=O)O (stereo unspecified), Cc1noc(CN(Cc2ccc3c(c2)OCCO3)Cc2ccco2)n1 is higher in “Percent Effect” value: -8.452% for the first, -7.452% for the second.

With Cc1nc[nH]c1CN(Cc1ccccc1)Cc1nccs1 the “Percent Effect” value was 10.51%.
